Hits are enriched below; roughly 2.1% of the tested compounds scored in any of these assays.
Nrf2 activator – qHTS of Nrf2 Activators. AID 624171, 2012. Potency, µM (highest dose often 46.1 µM), for the others: top-dose activation, hits mostly activators. 410,000 compounds, 0.31% hits. AREc32 ARE-luciferase reporter (MCF7-derived line), luminescence, 24 h; note: potency is the fitted concentration of half-maximal effect; % of control where 0% means no effect; nearly all actives have a fitted effect of over 65% in size
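AREc32_Fluc, 1000 cells/well, OPTI-MEM + 5% FBS, o/n 37 deg C 5% CO2; 23 nL cpd by pin tool, 24 hr; Steady-Glo 30 min RT, luminescence.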
Glioma ERSR ind – qHTS for Inducers of the Endoplasmic Reticulum Stress Response (ERSR) in Human Glioma: qHTS; U87-MG GRP78 promoter luciferase reporter, 16 h; Potency, µM, for inactives: at the top dose activation, hits mostly activators; 420,000 compounds, 0.02% hits; AID 602332, 2012; note: potency is the fitted concentration of half-maximal effect; series mostly up to about 76 µM; % of control where 0% means no effect; nearly all actives have a fitted effect of over 35% in size
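Stably transfected U87-MG human glioma cells carrying a GRP78-based luminescent sensor were seeded at 1000 cells/well, pin-dosed with compounds and incubated 16 h. Luciferase reagent was then added, and end-point luminescence was read after 10 min at room temperature.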
Nrf2 inh – Nrf2 qHTS screen for inhibitors; A549 ARE-Fluc reporter, luciferase luminescence, 18-24 h; Potency, µM (titrated, usually from 46 µM), inactives show at the highest dose activity change, negative = inhibition, actives largely listed as inhibitors; 360,000 compounds, 2.1% hits; note: potency is the fitted concentration of half-maximal effect; % is set by controls: 0 for no effect and ±100 for the full control effect; nearly all actives have a fitted effect of over 60% in size
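Nrf2 function is reported as luminescence of an ARE-controlled luciferase in A549 cells. Compounds were tested at several concentrations, and a CellTiter-Fluor read on the same wells flagged cytotoxicity.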
miR-21 act – qHTS Assay for Modulators of miRNAs and/orActivators of miR-21; HeLa miR-21 FLuc reporter, luciferase, 48 h; Potency, µM (top dose mostly 38.3 µM), for the others: top-dose activity change, positive = activation, actives largely listed as activators; 340,000 tested, under 10 active;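 note: % of control where 0% means no effect; miR-21 action dims this reporter so a rising signal means less miR-21 action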
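Using DMEM plus 10% FBS, HeLa miR-21-FLuc cells are incubated with test compounds (final up to about 40uM) for 48 hours; firefly luciferase signal is then imaged following reagent-mediated lysis.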
A549 tox-1 – Nrf2 qHTS screen for inhibitors: counterscreen for cytotoxicity | A549 ARE-Fluc cells, CellTiter-Fluor viability, 18-24 h | Potency, µM (doses to about 46 µM), for the others: top-dose activity change, negative = cytotoxicity, hits mostly inhibitors | 390,000 compounds, 0.16% hits | AID 504648, 2011; note: potency is the fitted concentration of half-maximal effect; % is set by controls: 0 for no effect and ±100 for the full control effect
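A549 ARE_Fluc cells in 5% FBS OPTI-MEM were exposed to compounds in concentration-response for 18-24 h at 37 deg C. Viability was read by CellTiter-Fluor fluorescence (Ex 405/Em 525) after 30 min, before the luciferase read.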
TSG101-PTAP inh – qHTS Assay for Iinhibitors of HIV-1 Budding by Blocking the Interaction of PTAP/TSG101. Tumor susceptibility gene 101 protein (Homo sapiens), Q99816. Fluorescence polarization, FITC-PTAP peptide / Tsg101 binding. Potency, µM (titrated, usually from 115 µM), inactives show at the highest dose activity change, negative = inhibition, most hits filed as inhibitors. 340,000 tested, under 10 active; active = well fitted inhibition curve with a large enough effect in the main read-out, with a control signal flat, not every such curve was filed as active; inconclusive = small, poorly fitted or top-dose-only effect, or effect the other way, or a change in a side signal; inactive = no such curve, though single readings can be large or run the other way; note: potency is the fitted concentration of half-maximal effect; % of control where 0% means no effect
Target sequence (Q99816 whole entry, looked up): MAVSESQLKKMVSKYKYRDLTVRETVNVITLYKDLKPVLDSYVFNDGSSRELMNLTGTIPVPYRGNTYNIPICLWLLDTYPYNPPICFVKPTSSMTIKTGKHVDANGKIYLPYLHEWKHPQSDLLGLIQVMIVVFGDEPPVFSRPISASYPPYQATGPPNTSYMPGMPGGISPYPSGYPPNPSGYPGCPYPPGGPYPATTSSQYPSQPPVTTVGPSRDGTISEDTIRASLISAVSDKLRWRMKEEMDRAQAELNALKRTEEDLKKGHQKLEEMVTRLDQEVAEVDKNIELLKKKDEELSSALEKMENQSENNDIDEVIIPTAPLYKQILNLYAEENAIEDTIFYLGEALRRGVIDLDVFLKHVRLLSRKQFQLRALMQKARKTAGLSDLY
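Fluorescence polarization binding of Tsg101 binding domain (10 uM final) to FITC-labeled PTAP peptide (50 nM final) in HEPES pH 7.5 buffer with NaCl, Tween 20, EDTA, TCEP. Compounds added before peptide; binding 20 min at RT.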
FLuc counter 3 – Nrf2 qHTS screen for inhibitors: Purified Fluc Biochemical Counterscreen for Hit Validation | shares compounds with Nrf2 inh | purified firefly luciferase, luminescence inhibition | Potency, µM (highest dose often 57.5 µM), inactives show top-dose activity change, negative = inhibition, actives largely listed as inhibitors | 1,400 compounds, 4% hits; note: potency is the fitted concentration of half-maximal effect; % is set by controls: 0 for no effect and ±100 for the full control effect; nearly all actives have a fitted effect of over 65% in size
A549 tox-2 – Nrf2 qHTS screen for inhibitors: A549 ARE-Fluc Cytotoxicity Counterscreen for Hit Validation. shares compounds with Nrf2 inh. A549 ARE-Fluc cells, cytotoxicity counterscreen. Potency, µM (doses to about 46.1 µM), without a hit: top-dose activity change, negative = cytotoxicity, actives largely listed as inhibitors. 1,400 compounds, 2% hits;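 note: potency is the fitted concentration of half-maximal effect; cells exposed to compounds for 18 to 24 hours; % is set by controls: 0 for no effect and ±100 for the full control effect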
ARE-Fluc inh – Nrf2 qHTS screen for inhibitors: Nrf2 A549 ARE-Fluc Confirmation Assay for Hit Validation | shares compounds with Nrf2 inh | A549 ARE-firefly luciferase reporter, luminescence | Potency, µM (titrated, usually from 46.1 µM), for inactives: top-dose activity change, negative = inhibition, usual class: inhibitors | 1,400 compounds, 74% hits | AID 720524, 2013; note: potency is the fitted concentration of half-maximal effect; % is set by controls: 0 for no effect and ±100 for the full control effect; nearly all actives have a fitted effect of over 65% in size
* marks the source's active call; other numbers are inactive results; u = inconclusive; x = no result given; [ ] = another dose, or the depositor's remark. Unless noted, calls come from the whole dose curve; as a rule, active = well fitted curve in the direction sought with a large enough effect; inconclusive = small, poorly fitted or top-dose-only effect, or another doubt; inactive = no such curve, though single readings can be large; an effect the other way counts as inactive or inconclusive.

SMILES	Nrf2 activator	Glioma ERSR ind	Nrf2 inh	miR-21 act	A549 tox-1	TSG101-PTAP inh	FLuc counter 3	A549 tox-2	ARE-Fluc inh
COc1ccccc1C(=O)NC(=S)Nc1ccc(Cc2ccncc2)cc1	7%	-5%	5.8µM*	7%	-14%	-6%	-1%	0%	21µM*
C=CCn1c(O)c(N=NC(=S)Nc2ccccc2F)c2cc(S(=O)(=O)N3CCOCC3)ccc21	5%	-1%	5.8µM*	27%	u	-3%	1%	-28%	x
CCc1ccccc1-n1nnc(-c2nsc(NC(=O)c3ccc(C)c(C)c3)n2)c1C	-1%	-3%	8.2µM*	u	-4%	x	-14%	-21%	21µM*
CN(CCO)C(=O)c1cn(C2CCCN(Cc3ccc4ccccc4c3)C2)nn1 (stereo not given)	x	-5%	x	x	x	x	x	x	x
CCNC(=S)N1CCN(c2cccc(C(F)(F)F)c2)CC1	0%	-3%	-25%	7%	-1%	-3%	x	x	x
CN1/C(=C/c2cc[n+](C)c3ccccc23)C=Cc2ccccc21	0%	-8%	1.2µM*	u	21µM*	-2%	u	u	6.5µM*
Cc1cccc(OC2=NS(=O)(=O)c3ccccc32)c1	x	x	-7%[65.3 µM]	x	8%[65.3 µM]	x	x	x	x
CC1CCc2c(sc(NC(=O)/C=C/c3cccs3)c2C(=O)O)C1 (stereo not given)	15%	7%	6.5µM*	20%	-24%	-7%	u	u	7.3µM*
CCOC(=O)N1CCC(NC(=O)c2cc(C(=O)Nc3cccc(C(F)(F)F)c3)ccc2CO)CC1	5%	-2%	5.8µM*	17%	u	-8%	2%	-9%	16µM*
COC(=O)C12OCC34C(CC5C(C)=C(O)C(=O)CC5(C)C3C(O)C1O)OC(=O)C(OC(=O)C=C(C)C)C24 (stereo not given)	-1%	-6%	0.016µM*	x	u	-6%	2%	u	0.012µM*
Cc1ccc(NC(=O)CCn2c(=O)c3cccn3c3ccccc32)c(C)c1	2%	-4%	-23%	-7%	0%	3%	x	x	x
O=[N+]([O-])c1ccc(/C=C2\C=Cc3ccccc32)cc1	x	-1%	x	x	x	x	x	x	x
Cc1cc(C)nc(SCc2ccc(C(=O)NNC(=O)Nc3cccc(Cl)c3)cc2)n1	-3%	-15%	9.2µM*	20%	u	-1%	-23%	u	15µM*
COc1cccc(-n2cc(C(=O)NCCc3ccc(C)cc3)c3ccccc3c2=O)c1	0%	-2%	-4%	-1%	-4%	x	x	x	x
Cc1cc(C)c(C(N)=O)c(SCC(=O)c2cc(C)n(-c3cc(C)on3)c2C)n1	0%	-2%	2.3µM*	x	-12%	-6%	-1%	-8%	u
COc1ccccc1CCc1nnc(CCC(=O)N(C)Cc2cccc3cnccc23)o1	4%	3%	u	-52%	1%	-5%	x	x	x
N#Cc1cccc(NC(=O)CNc2cccc(S(=O)(=O)N3CCCC3)c2)c1	4%	-3%	7.3µM*	x	u	1%	2%	-7%	u
